Screen size: about 69,000 compounds; about 8,600 (12%) showed an effect of 50% or more. What follows is part of a selection rich in strong results, with near analogues and random picks from the rest.
tested on: Plasmodium berghei; assay: Screen against P. berghei liver stage (PbLuc), transformed with Luciferase, at 10uM; type: functional, HepG2; details: tested at 10 uM

Structure (SMILES) | INHIBITION [%]
Cc1cnc(C(=O)N[C@H]2CN(CCS(C)(=O)=O)C[C@@H]2C2CC2)cn1 | 53.9
CC(C)N(C)Cc1cnc2n1CCN(C(=O)NC1CCCC1)C2 | 34.1
Cc1ccc(C(=O)N2CCC3(CC2)CCN(Cc2ccccn2)C3=O)o1 | 52.2
CN(C)S(=O)(=O)c1ccc(=O)n(CC2CCCCO2)c1 (centres undefined) | 4.52
Cc1cc(C(=O)Nc2cnn(CC(=O)NC3CCCC3)c2)c(C)s1 | 12.4
COc1cccc(Nc2nc(C3CCCNC3)c3sc(C)c(C)n23)c1 (centres undefined) | 11.65
COCCN1CCC2(CCN(CC3CC3)CC2)C1=O | 8.85
CC(=O)N1CCc2c(nc(N(C)C)nc2NCCCn2ccnc2)C1 | 18.4
CCC[C@@H]1CN(Cc2cc3c(cc2OC)OCCO3)C[C@H]1C(=O)O | 54.4
Cn1nc(-c2ccc(Cl)cc2)c(Br)c1C(=O)O | 65.6
O=C1CCC2(CCC(NCc3cccnc3)CC2)N1Cc1ccccc1 (centres undefined) | 48.2
Fc1ccc(F)c(CN2CCC(c3n[nH]c4ncccc34)CC2)c1 | -10.5
CC(=O)Nc1nc(C(=O)Nc2ccc(F)cc2)cs1 | 31.1
CN1CCN(S(=O)(=O)c2ccc(Sc3nccn3C)nc2)CC1 | 46.1
CC(Cn1cc(Br)cn1)C(=O)Nc1ccn(C)n1 (centres undefined) | 15.7
CNC(=O)[C@@H](c1ccccc1)N1CCC[C@H]1C(=O)NC1CCCCC1 | 30.9
Cc1ccc(NC2CCN(C(=O)CCNc3ncccn3)CC2)nn1 | -24.2
Cc1cc(NCc2ccc(N3CCNC(=O)C3)cc2)nc(C)n1 | 61.8
Cc1cnn(CC2CCCN2C(=O)c2cc(Cl)ccc2F)c1 (centres undefined) | 22.9
COc1ccc(C)cc1C(=O)N1C[C@@H](CN(C)CCO)[C@@H](CO)C1 | 56.9
COc1ccc(CCC2CCCN(CC(=O)O)C2)cc1 (centres undefined) | 23.9
Cc1[nH]ccc1C(=O)N1CCCN1C(=O)OC(C)(C)C | 14.3
COCCSCC(=O)NCc1ccnc(N(C)C)c1 | 46.4

Structure (SMILES) | INHIBITION [%]
CC(c1ccco1)N(C(=O)c1cccc(C#N)c1)C1CC1 (centres undefined) | -11
COC(=O)C1(NCC(=O)Nc2cc(C)ccc2OC)CCCCC1 | 5.11
COCc1noc(CNc2nc(C3CCCC3)nc3c2CCNCC3)n1 | -52.2
CCCc1nc(N2CCC(C)CC2)c2c(n1)c(C)nn2CC | 12.3
CN(C(=O)NC1CC1)C1CCN(c2ccc(Cl)cc2)CC1 | 13.9
Cc1noc(C)c1CN(Cc1cccs1)C1CCS(=O)(=O)C1 (centres undefined) | 36.1
Cc1ccccc1CN1C[C@H]2CC[C@@H](C1)N(CC1CCC1)C2=O | 28.3
Cc1nc2c(NC(CC(C)(C)C)c3cccnc3)ncnc2o1 (centres undefined) | 34.4
CCC1=NC2(CCC(C(=O)Nc3ccc(F)cc3)CC2)C(=O)N1C (centres undefined) | 42.4
CCC1CC(=O)NCc2nc3sc(C)cn3c21 (centres undefined) | 53.3
CCc1nc(CN2CCCC(N(C)CCn3cccn3)C2)no1 (centres undefined) | 33.7
O=c1[nH][nH]cc1-c1ccnc(NCCN2CCCC2)n1 | 25.3
CC(C)COc1cncc(N2CCCC(CC(N)=O)C2)n1 (centres undefined) | 4.82
CN(C)C1(CNC(=O)CC=Cc2ccc(F)cc2)CCOCC1 | -18
Cc1cc(CNC(=O)NCCC(=O)N2CCCc3ccccc32)no1 | 17.1
CN(C)CC1(O)CCCN(C(=O)Cn2nc3ccccc3n2)CC1 (centres undefined) | -21.8
CCS(=O)(=O)CC(=O)NC(C)c1ccc(F)cc1F (centres undefined) | 47.5
O=C1CC(c2ccccc2)C2(CCN(Cc3ccncc3)CC2)N1 (centres undefined) | 8.64
Cc1nc(C2(O)CCCNCC2)sc1CCOc1ccccc1 (centres undefined) | 49.6
CC1CN(CC(=O)NCCc2ccncc2)Cc2ccccc2O1 (centres undefined) | 60.9
CN(C)S(=O)(=O)N1CCC2(COCc3cnc(-c4cccnc4)nc32)C1 (centres undefined) | 59.3
CCOCCN1CCN(C=C2NN=C(c3occc3C)O2)CC1CC (centres undefined) | 76.7
CCN1CC(C(=O)NCc2ccc3c(c2)nc(C)n3C)CCC1=O (centres undefined) | 11.9

Structure (SMILES) | INHIBITION [%]
CCc1n[nH]c(=O)c(C(=O)N2CCOC3(CCCC3)C2)c1CC | 48.2
CCc1n[nH]c(C2CN(C(=O)c3ccc4c(c3)CCC4)CCO2)n1 (centres undefined) | -12.1
Fc1ccc(NCc2nnsc2Cl)c(OC(F)F)c1 | 47.4
Cc1nn(CC(=O)N2CCC3(CN(C)C(=O)O3)C2)c(=O)c2ccccc12 (centres undefined) | 15.4
Cc1cc(NC(=O)N2CCOC(C(N)=O)C2)ccc1Br (centres undefined) | -62.8
Cc1n[nH]cc1C(=O)N1CCCC1c1cc[nH]n1 (centres undefined) | -26.2
Cc1c(Cl)cccc1NCc1nc2n(n1)CCCCC2 | 26.7
CN(C)C(=O)CCC[S+]([O-])Cc1ccc(Cl)c(Cl)c1 (centres undefined) | 57.3
O=C(Nc1cc(Cl)ccn1)c1nc(N2CCCC2)ncc1Cl | -35
Cc1ccc(-c2nc(CN3CCOC(Cn4cccn4)C3)no2)cc1 (centres undefined) | -13.5
COCC(=O)N1CCCN(Cc2c(C)nc3ccc(Cl)cn23)CC1 | 73.6
CCn1cnnc1C1CCN(C(=O)c2cccc(-n3cccc3)c2)CC1 | 20
CCN(CCO)C[C@@H]1CN(C(=O)c2ccc(C)s2)C[C@@H]1CO | 59.4
CCc1cccc(CC(=O)NC2CCN(C(=O)NC(C)(C)C)CC2)c1 | 12.6
COC(=O)COn1c(OC)nc2ccccc2c1=O | 52.5
Cc1noc(C)c1CN1CC[C@H]2OCC[C@@]2(C(=O)NC2CCCC2)C1 | 17.1
CC(CNCc1ccncc1)Oc1ccccn1 (centres undefined) | -52.1
CCc1ocnc1C(=O)N1CCN(c2ccc3ccccc3c2)CC1 | 26.5
COc1c(C(=O)NC(C)CC(=O)c2cccs2)c(C)nn1C (centres undefined) | 36.7
CN1CCN(C(=O)c2ncn3c2CNS(=O)(=O)c2ccccc2-3)CC1 | 15.3
Cc1ccc(N2CCOCC3(CCCN(c4ncc(F)cn4)C3)C2)nn1 (centres undefined) | 14.6
CCC(=O)c1ccc(OCC(=O)NC(C)Cc2cc(C)n[nH]2)cc1 (centres undefined) | 27.6
COc1cccc(CN2CCCCCC2c2cccs2)c1O (centres undefined) | 33.2
